# Source: PubChem BioAssay (NCI)
# Compounds without any hit were thinned out: in the full panel of roughly 79,000, 15% have a hit. Values without a mark were called inactive. Calls of active or inactive are those of the source. Rule as the data show it: active = growth inhibition above about 70%; inactive = the rest.
# What was measured:
# [1] = NCI Yeast Anticancer Drug Screen. Data for the rad50 strain (AID 155);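 also: 0% = growth of vehicle-only cultures of the same strain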; conditions: S. cerevisiae rad50 strain growth inhibition, active compounds read high
# Procedure, shortened: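 Inhibition values express reduced yeast growth in compound-treated cultures relative to vehicle-treated controls.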
# [2] = NCI Yeast Anticancer Drug Screen. Data for the mec2-1 strain (AID 157); conditions: S. cerevisiae mec2-1 strain, active compounds read high
# Procedure, shortened: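 Vehicle-treated cultures served as reference for growth inhibition of compound-exposed mec2-1 yeast.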
# [3] = NCI Yeast Anticancer Drug Screen. Data for the sgs1 mgt1 strain (AID 161);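 also: 0% = growth of cultures given vehicle only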; conditions: S. cerevisiae sgs1 mgt1 strain, active compounds read high
# Procedure, shortened: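 Test agents were incubated with a DNA-repair-mutant yeast strain. Growth was then read and compared against vehicle-treated controls.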
# [4] = NCI Yeast Anticancer Drug Screen. Data for the cln2 rad14 strain (AID 165);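 also: 0% = growth equal to vehicle treated cultures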; conditions: S. cerevisiae cln2 rad14 strain, active compounds read high
# Procedure, shortened: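 Each compound was tested on cln2 rad14 yeast. Inhibition of growth was calculated against vehicle-exposed controls.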
# [5] = NCI Yeast Anticancer Drug Screen. Data for the bub3 strain (AID 167); conditions: S. cerevisiae bub3 mutant strain, active compounds read high
# Procedure, shortened: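 Steps: expose the mutant yeast strain to compound; grow alongside vehicle-treated cultures; measure growth; express inhibition against the vehicle cultures.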
# [6] = NCI Yeast Anticancer Drug Screen. Data for the mlh1 rad18 strain (AID 175); conditions: S. cerevisiae mlh1 rad18 strain growth inhibition, active compounds read high
# Procedure, shortened: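 Vehicle-treated cultures served as the reference for growth inhibition in a yeast strain carrying DNA damage repair alterations exposed to each compound.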
# [7] = at 5.0 µM (retest, dose inferred, filed as 0.5)
# [8] = at 50.0 µM (retest, dose inferred, filed as 5.0)
Structure (SMILES),"growth inhibition [1, 7]","growth inhibition [1, 8]",growth inhibition ([1]; at 50.0 µM),"growth inhibition [2, 7]","growth inhibition [2, 8]",growth inhibition ([2]; at 50.0 µM),"growth inhibition [3, 7]","growth inhibition [3, 8]",growth inhibition ([3]; at 50.0 µM),"growth inhibition [4, 7]","growth inhibition [4, 8]",growth inhibition ([4]; at 50.0 µM),"growth inhibition [5, 7]","growth inhibition [5, 8]",growth inhibition ([5]; at 50.0 µM),"growth inhibition [6, 7]","growth inhibition [6, 8]",growth inhibition ([6]; at 50.0 µM)
C=CCOc1ccc(/C=N/NC(N)=S)cc1,10%,83% (active),88.3% (active),13%,81% (active),87.3% (active),15%,78% (active),44%,6%,87% (active),58.2%,5%,91% (active),88.1% (active),10%,90% (active),52.1%
Cc1c(C[n+]2cc3ccccc3cc2/C=N/O)ccc2ccccc12,1%,31%,19.1%,3%,39%,10.1%,2%,31%,5.5%,-2%,-6%,-3.1%,1%,19%,97.2% (active),1%,37%,16.8%
O=C1/C(=C/N2CCN(c3ccccc3)CC2)Cc2c(Cl)cccc21,13%,-2%,77.3% (active),7%,91% (active),98.2% (active),7%,4%,64.3%,64%,35%,93.8% (active),-9%,33%,94.3% (active),6%,41%,98.2% (active)
N#Cc1cc2c(cc1Cl)Sc1nccn1S2(=O)=O,5%,36%,28.4%,6%,52%,34.7%,19%,63%,43.7%,-1%,17%,39.2%,10%,90% (active),76.7% (active),2%,62%,64%
CCC(=S)N(C)O,95% (active),96% (active),66.5%,99% (active),98% (active),50.9%,100% (active),98% (active),69%,98% (active),91% (active),45.1%,100% (active),97% (active),52%,98% (active),97% (active),86.2% (active)
